# Targets with a hit are over-represented here; the source holds about 7,900 in all. About 0.6% of all pairs of compound and target were hits. A number with no mark means an inactive call.
# Experiments:
# Experiment in all cases: log2 fold change, soluble protein after heating vs DMSO (PISA); higher = thermal stabilisation; K562 cells, 10 uM, 30 min; active = over 0.2 and 3.5 SD of the protein, either way, in both replicates (recomputed)
# [1] = compound: C#Cc1cccc(Nc2ncnc3cc(OCCOC)c(OCCOC)cc23)c1 [erlotinib]
# Summary of the method: (§1)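 K562 cells at 2×10^6 cells/mL were given 10 μM compound for 30 min. Aliquots then went through 3 min of heating across 48°C-58°C, were pooled, and were extracted in PBS with 0.5% NP-40 at 4°C, and the supernatant after 21,000xg for 90 min was quantified by TMTpro 16plex LC-MS/MS with channel sums equalised. Thermal stability relative to control samples, from duplicates, is given as log2 fold change.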
# [2] = compound: C/C(=N\NC(=O)C1=CC(=CC=C1)S(=O)(=O)N2CCOCC2)/C3=C(C=CC(=C3)Cl)O
# Summary of the method: as §1
# [3] = compound: C1=CC(=C(C=C1Cl)C2=NC3=NC=CN=C3C(=N2)NC4=CC=NC=C4)F
# Summary of the method: as §1
# [4] = compound: C1=CC(=CC=C1C2=NC3=C(N2)C=C(C=C3)C(=O)N)OC4=CC=C(C=C4)Cl
# Summary of the method: as §1
# [5] = compound: C1=CC2=C(C=CC(=C2)/C=C\3/C(=O)NC(=NCC4=CC=CS4)S3)N=C1
# Summary of the method: as §1
# [6] = compound: C1=CC2=NC=CN=C2C=C1/C=C/3\C(=O)NC(=O)S3
# Summary of the method: as §1
# [7] = compound: C1=CC=C(C=C1)C2=NC(=C(N2)C3=CC=NC=C3)C4=CC(=C(C=C4)Cl)O
# Summary of the method: as §1
# [8] = compound: C1=CC=C2C(=C1)C3=NNC4=CC=CC(=C43)C2=O
# Summary of the method: as §1
# [9] = compound: C1CCN(C1)C(=O)NC2=CC=CC(=C2)NC3=NC=C(C(=N3)NCCC4=CN=CN4)Br
# Summary of the method: as §1
# [10] = compound: C1CN(CCC1(CC2=CC=C(C=C2)Cl)N)C3=NC=NC4=C3C=CN4
# Summary of the method: as §1
# UniProt O60264, sequence (O60264 whole entry, looked up): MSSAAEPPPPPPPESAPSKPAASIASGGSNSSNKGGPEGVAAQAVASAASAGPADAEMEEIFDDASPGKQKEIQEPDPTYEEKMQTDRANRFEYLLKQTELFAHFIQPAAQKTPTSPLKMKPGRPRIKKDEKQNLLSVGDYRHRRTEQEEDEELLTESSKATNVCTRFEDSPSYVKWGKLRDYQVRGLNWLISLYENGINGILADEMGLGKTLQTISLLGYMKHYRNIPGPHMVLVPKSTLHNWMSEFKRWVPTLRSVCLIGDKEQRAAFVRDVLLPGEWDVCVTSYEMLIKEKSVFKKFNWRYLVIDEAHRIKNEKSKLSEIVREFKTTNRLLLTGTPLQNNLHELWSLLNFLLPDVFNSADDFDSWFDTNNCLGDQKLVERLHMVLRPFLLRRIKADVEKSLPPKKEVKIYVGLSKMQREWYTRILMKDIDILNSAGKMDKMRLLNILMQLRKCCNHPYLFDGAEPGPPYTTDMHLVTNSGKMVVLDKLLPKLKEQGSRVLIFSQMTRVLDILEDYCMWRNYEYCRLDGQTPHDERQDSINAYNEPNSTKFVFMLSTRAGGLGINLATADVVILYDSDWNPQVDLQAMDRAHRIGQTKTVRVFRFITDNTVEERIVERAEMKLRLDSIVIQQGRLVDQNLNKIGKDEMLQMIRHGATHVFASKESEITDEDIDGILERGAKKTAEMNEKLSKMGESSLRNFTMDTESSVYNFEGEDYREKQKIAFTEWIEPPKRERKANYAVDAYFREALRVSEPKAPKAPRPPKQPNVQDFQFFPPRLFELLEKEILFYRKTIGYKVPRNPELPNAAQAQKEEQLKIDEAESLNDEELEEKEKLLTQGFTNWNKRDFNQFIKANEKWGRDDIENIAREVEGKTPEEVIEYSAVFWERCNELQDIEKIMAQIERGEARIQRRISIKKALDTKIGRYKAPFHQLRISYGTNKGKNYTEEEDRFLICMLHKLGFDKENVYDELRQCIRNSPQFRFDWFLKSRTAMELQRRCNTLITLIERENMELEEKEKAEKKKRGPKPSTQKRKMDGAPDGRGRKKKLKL
# UniProt Q15527, sequence (Q15527 whole entry, looked up): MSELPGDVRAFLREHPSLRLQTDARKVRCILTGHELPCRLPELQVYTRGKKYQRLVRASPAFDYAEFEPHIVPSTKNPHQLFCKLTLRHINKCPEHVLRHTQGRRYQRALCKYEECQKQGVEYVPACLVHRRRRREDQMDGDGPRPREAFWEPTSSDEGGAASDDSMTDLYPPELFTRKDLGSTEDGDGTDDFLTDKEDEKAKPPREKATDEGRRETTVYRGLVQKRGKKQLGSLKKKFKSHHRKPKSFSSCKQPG
# UniProt Q9ULP9, sequence (Q9ULP9 whole entry, looked up): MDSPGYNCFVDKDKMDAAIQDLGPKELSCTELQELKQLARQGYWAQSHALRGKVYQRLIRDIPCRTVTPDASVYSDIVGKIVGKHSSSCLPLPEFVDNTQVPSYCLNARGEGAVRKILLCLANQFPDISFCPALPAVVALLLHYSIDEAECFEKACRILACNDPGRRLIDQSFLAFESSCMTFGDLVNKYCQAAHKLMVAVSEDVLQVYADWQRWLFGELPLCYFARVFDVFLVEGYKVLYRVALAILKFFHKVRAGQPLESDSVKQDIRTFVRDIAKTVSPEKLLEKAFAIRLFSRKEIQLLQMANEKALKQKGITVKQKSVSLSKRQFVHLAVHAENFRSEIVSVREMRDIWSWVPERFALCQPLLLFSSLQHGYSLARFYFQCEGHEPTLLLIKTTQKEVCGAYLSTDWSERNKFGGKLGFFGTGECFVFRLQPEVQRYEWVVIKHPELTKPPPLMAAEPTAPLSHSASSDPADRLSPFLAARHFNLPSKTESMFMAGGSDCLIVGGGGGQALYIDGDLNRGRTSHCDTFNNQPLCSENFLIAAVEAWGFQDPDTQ
# UniProt Q15833, sequence (Q15833 whole entry, looked up): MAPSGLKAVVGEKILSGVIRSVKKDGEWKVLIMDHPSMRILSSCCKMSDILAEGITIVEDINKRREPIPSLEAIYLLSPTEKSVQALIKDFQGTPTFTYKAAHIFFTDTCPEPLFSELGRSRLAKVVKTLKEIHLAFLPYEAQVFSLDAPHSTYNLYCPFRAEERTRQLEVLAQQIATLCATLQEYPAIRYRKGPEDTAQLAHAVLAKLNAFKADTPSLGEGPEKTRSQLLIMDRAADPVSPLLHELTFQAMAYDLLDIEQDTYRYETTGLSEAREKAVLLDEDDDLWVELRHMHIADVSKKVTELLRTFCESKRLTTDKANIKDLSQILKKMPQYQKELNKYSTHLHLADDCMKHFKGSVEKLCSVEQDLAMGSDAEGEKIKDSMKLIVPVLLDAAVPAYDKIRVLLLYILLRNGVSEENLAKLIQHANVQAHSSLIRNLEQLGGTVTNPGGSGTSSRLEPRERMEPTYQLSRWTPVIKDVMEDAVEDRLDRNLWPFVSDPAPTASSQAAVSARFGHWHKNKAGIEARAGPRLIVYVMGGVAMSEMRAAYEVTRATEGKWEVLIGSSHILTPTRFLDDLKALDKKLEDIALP
# UniProt Q15208, sequence (Q15208 whole entry, looked up): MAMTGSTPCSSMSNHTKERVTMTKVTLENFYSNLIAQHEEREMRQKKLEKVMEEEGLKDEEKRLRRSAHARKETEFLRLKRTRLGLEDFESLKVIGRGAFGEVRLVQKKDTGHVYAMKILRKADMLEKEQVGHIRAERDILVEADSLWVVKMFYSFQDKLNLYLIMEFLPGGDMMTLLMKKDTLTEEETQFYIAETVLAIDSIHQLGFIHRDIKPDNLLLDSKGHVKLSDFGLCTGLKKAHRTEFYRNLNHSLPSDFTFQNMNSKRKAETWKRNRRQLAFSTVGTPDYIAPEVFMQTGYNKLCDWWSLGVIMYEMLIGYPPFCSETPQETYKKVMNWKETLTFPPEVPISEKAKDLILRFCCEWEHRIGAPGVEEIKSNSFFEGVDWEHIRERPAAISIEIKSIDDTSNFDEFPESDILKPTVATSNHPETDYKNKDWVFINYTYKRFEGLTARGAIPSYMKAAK
# UniProt Q9Y2W1, sequence (Q9Y2W1 whole entry, looked up): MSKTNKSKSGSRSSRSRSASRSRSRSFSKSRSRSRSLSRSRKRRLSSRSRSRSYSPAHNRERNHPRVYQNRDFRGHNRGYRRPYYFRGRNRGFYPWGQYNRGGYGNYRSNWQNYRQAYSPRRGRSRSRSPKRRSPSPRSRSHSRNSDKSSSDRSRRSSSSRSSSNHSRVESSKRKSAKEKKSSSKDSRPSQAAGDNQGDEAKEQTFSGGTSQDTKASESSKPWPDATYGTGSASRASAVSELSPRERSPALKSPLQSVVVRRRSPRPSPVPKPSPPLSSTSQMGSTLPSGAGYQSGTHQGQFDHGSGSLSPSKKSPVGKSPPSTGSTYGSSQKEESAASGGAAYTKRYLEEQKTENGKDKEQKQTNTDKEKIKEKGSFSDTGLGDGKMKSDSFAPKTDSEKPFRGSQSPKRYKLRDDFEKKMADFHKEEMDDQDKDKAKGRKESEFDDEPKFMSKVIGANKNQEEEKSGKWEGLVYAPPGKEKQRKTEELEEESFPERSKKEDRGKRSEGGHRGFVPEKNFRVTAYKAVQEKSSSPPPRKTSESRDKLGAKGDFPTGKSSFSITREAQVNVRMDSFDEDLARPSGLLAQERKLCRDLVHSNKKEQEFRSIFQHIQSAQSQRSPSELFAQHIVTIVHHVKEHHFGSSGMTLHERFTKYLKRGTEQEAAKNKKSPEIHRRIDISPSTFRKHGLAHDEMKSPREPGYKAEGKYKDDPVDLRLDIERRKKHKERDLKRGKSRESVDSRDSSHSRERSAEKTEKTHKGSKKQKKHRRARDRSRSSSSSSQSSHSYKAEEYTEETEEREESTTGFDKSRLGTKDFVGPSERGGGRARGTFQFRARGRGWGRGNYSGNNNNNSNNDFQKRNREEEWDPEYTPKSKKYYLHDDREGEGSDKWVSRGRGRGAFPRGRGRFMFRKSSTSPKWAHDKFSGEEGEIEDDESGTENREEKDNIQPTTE
# UniProt P56962, sequence (P56962 whole entry, looked up): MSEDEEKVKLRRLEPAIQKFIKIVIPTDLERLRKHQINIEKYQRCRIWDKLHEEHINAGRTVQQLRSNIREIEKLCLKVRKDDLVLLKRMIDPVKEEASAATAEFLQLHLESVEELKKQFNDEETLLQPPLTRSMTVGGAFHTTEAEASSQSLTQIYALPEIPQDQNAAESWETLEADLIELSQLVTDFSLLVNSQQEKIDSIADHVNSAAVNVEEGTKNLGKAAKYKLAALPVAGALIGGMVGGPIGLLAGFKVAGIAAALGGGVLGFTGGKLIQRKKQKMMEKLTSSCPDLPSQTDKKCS
# UniProt O75494, sequence (O75494 whole entry, looked up): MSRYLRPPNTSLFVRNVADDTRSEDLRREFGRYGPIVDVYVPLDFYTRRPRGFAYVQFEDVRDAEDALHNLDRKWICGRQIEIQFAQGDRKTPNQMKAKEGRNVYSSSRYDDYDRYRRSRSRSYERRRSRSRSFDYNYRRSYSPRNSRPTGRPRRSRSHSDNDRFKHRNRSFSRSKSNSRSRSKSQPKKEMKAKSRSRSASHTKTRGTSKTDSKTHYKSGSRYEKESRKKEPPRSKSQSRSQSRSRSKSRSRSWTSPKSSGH
# UniProt P35610, sequence (P35610 whole entry, looked up): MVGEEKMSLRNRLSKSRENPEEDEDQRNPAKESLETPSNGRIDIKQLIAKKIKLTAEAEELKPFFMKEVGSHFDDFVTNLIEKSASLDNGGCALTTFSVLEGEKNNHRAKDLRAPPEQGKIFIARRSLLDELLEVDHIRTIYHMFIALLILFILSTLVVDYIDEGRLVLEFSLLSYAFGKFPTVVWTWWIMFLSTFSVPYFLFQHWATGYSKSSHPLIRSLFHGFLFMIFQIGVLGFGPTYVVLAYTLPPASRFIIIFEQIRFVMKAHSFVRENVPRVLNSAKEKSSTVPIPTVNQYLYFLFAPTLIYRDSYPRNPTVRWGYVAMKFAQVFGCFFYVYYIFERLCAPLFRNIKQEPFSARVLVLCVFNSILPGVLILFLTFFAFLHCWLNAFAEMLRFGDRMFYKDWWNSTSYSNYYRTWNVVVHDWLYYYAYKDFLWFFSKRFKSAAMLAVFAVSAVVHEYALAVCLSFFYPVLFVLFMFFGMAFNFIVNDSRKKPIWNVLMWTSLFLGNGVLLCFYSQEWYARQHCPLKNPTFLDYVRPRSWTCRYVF
Target,log2 fold change [1],log2 fold change [2],log2 fold change [3],log2 fold change [4],log2 fold change [5],log2 fold change [6],log2 fold change [7],log2 fold change [8],log2 fold change [9],log2 fold change [10]
SPIRE1 (UniProt Q08AE8),0.16,-0.264,-0.466 (active),-0.119,0.11,-0.034,0.048,-0.063,0.01,0.145
STXBP2 isoform 3 (UniProt Q15833),0.088,0.139,-0.109,-0.049,0.096,-0.004,0.05,0.026,-0.058,-0.166
SSB (UniProt P05455),-0.05,0.045,0.013,0.028,-0.043,-0.014,-0.056,-0.169,-0.151,-0.03
SUGP1 (UniProt Q8IWZ8),0.039,0.093,-0.027,-0.029,-0.01,0.005,0,-0.012,-0.03,-0.001
TDP1 (UniProt Q9NUW8),0.141,–,–,–,–,–,–,–,–,–
SULT1A1 (UniProt P50225),-0.003,0.009,0.109,0.381,0.375 (active),0.031,0.008,0.396 (active),-0.111,0.012
SRSF11 (UniProt Q05519),0.05,0.191,0.06,0.054,-0.049,-0.003,-0.026,-0.003,-0.129,-0.196
SLC25A4 (UniProt P12235),0.007,-0.016,0.035,-0.009,-0.004,0.042,0.045,-0.076,-0.019,0.021
SUN2 (UniProt Q9UH99),-0.067,0.023,-0.031,-0.004,-0.012,0.02,0.005,-0.087,-0.038,-0.017
TFR2 (UniProt Q9UP52),0.009,-0.019,-0.012,-0.015,0.018,0.016,-0.039,-0.023,0.03,0.018
TIMM29 (UniProt Q9BSF4),0.028,0.042,0.049,-0.025,0.064,0.018,-0.035,-0.024,0.037,0.011
SMARCE1 (UniProt Q969G3),0.101,0.04,0.017,0,0.009,0,0.001,-0.057,0.075,-0.127
SURF2 (UniProt Q15527),0.021,-0.067,0.039,-0.03,-0.068,0.113,-0.057,0.027,-0.043,0.009
SMARCAD1 isoform 2 (UniProt Q9H4L7),0.089,0.052,0.071,0.007,0.05,-0.026,0.025,0.022,-0.02,-0.052
SP100 isoform 4 (UniProt P23497),0.011,0.044,0.037,0.022,-0.071,0.063,0.033,-0.05,-0.001,0.035
STX17 (UniProt P56962),0.206,0.003,0.124,0.015,0.041,0.016,-0.01,0.059,-0.004,0.027
SNX12 isoform 1 (UniProt Q9UMY4),0.002,0,0.052,-0.019,0.065,-0.01,0.039,-0.064,0.048,-0.034
SRSF10 (UniProt O75494),0.004,-0.284,-0.701 (active),0.035,-0.044,0.048,-0.148,-0.022,0.063,-0.135
TBC1D24 (UniProt Q9ULP9),0.038,0.068,0.059,0.037,0.072,0,0.048,0.053,0.042,0.157
SNX5 (UniProt Q9Y5X3),0.033,0.09,0.042,0.022,0.057,-0.024,-0.05,-0.038,0.077,-0.009
STK38 (UniProt Q15208),0.039,0.138,0.029,-0.021,0.014,0.079,0.057,0.049,-0.025,-0.05
SMARCA5 (UniProt O60264),0.103,0.044,-0.058,0.005,-0.012,0.078,0.052,-0.103,-0.109,-0.227
TELO2 (UniProt Q9Y4R8),0.043,0.102,-0.185,-0.031,-0.039,0.019,-0.037,0.053,0.046,-0.076
SRP68 (UniProt Q9UHB9),0.047,0.034,-0.043,-0.071,0.011,0.01,0.002,-0.087,0.015,-0.107
THRAP3 (UniProt Q9Y2W1),0.081,0.023,-0.071,0.067,-0.094,-0.002,-0.097,-0.171,0.038,-0.09
SOAT1 (UniProt P35610),0.174,0.099,-0.034,-0.063,0.141,0.063,0.074,-0.038,0.001,0.026
SNX2 (UniProt O60749),0.043,0.075,0.002,0.041,0.067,-0.059,-0.057,-0.049,0.006,-0.013
SLC38A7 (UniProt Q9NVC3),0.009,-0.003,0.071,0.058,0.024,0.088,0.441 (active),0.006,0.011,0.097
SRP72 (UniProt O76094),0.044,0.105,-0.072,-0.054,0.066,0.001,0.005,-0.052,-0.005,-0.194
TCOF1 isoform 4 (UniProt Q13428),0.035,-0.005,-0.005,-0.008,-0.002,0.014,-0.024,-0.001,-0.043,-0.107
